Reference: PubChem BioAssay AID588726 (The Scripps Research Institute Molecular Screening Center, 2011)
Hit rate of the full screen: of about 360,000 compounds, about 8,200 (2.3%) were called active. The sample holds actives, similar compounds and a random draw of the others, so the mix is not that of the screen. No stated cut-off is given here; in the data, active means inhibition above about 27%; inactive means the rest.

Biological target: Fructose-bisphosphate aldolase (Mycobacterium tuberculosis (strain ATCC 25618 / H37Rv)) (UniProt P9WQA3)
Experiment: Mtb FBA enzyme inhibitors, primary screen, biochemical, fluorescence, strain H37Rv (AID 588726);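 further: 0% = vehicle and 100% = reference inhibitor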
Details: purified M. tuberculosis FBA, fluorescence read-out, at 1 µM, stronger effect = higher value

Sequence of Fructose-bisphosphate aldolase (Mycobacterium tuberculosis (strain ATCC 25618 / H37Rv)) (P9WQA3 whole entry, looked up): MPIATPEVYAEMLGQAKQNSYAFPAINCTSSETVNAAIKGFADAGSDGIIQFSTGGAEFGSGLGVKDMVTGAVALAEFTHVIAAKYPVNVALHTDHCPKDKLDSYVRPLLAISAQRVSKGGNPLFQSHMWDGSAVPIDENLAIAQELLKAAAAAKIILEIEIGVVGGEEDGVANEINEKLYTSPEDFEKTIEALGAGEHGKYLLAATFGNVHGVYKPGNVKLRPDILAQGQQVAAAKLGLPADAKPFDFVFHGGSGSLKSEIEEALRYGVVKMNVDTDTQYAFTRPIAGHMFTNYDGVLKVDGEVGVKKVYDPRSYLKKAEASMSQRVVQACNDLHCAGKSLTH

Compound | inhibition
O=C(NCCCN1CCOCC1)c1ccccc1NS(=O)(=O)c1ccc(F)cc1 | 2.85% (inactive)
COc1ccc(NC(=O)C2C3C=CC(C3)C2C(=O)NCc2ccccn2)c(OC)c1 (stereo unspecified) | 3.99% (inactive)
CC(=O)c1cccc(NC(=O)C2CCCN(S(=O)(=O)c3cccc4nonc34)C2)c1 (stereo unspecified) | 5.88% (inactive)
Cc1ccc(NS(=O)(=O)c2c(C)[nH]c(C)c2C(=O)N2CCCCC2)c(C)c1 | 1.03% (inactive)
CC(C)COP(=O)(c1ccc(N(C)C)cc1)C(Nc1ccccc1)c1cccnc1 (stereo unspecified) | 6.04% (inactive)
COC(=O)C1C(=O)CC(C)(O)C(C(=O)OC)C1c1ccc2c(c1)OCO2 (stereo unspecified) | 0.24% (inactive)
COc1cccc(NC(=O)CN(C)C(=O)Cc2ccc(Cl)cc2Cl)c1 | -2.96% (inactive)
O=C(CNC(=O)c1ccccc1Br)NCCSc1ccc(Br)cc1 | 2.75% (inactive)
Cc1ccc(S(=O)(=O)N2CCN(C(=O)c3ccccc3-c3nc4ccccc4s3)CC2)c(C)c1 | 1.65% (inactive)
COc1cc(OC)cc(C(=O)Nc2ccc(-c3nc4ccccc4o3)c(O)c2)c1 | 38% (active)
COc1ccc(NC(=O)CCC(=O)N2CCN(S(=O)(=O)c3ccc(C)cc3)CC2)c(OC)c1 | -0.33% (inactive)
COC(=O)c1cc(N2CCNCC2)nc2ccccc12 | 12.9% (inactive)
COC(=O)c1ccc2nc(-c3cccc(Br)c3)c(Cc3ccc(OC)cc3C)n2c1 | 2.37% (inactive)
Oc1ccccc1C1=NN(c2ccccc2)C(c2ccccc2)C1 (stereo unspecified) | 72.4% (active)
CS(=O)(=O)N(CC(=O)N1CCOCC1)c1ccc2c3c(cccc13)CC2 | 9.05% (inactive)
Cc1cccn2c(=O)c3cc(C(=O)NCC4CCCO4)c(=N)n(Cc4ccc(F)cc4)c3nc12 (stereo unspecified) | 186% (active)
Cc1cc(N2C(=O)c3ccc(C(=O)NCc4ccccc4)cc3C2=O)no1 | 0.51% (inactive)
CCOc1ccc2c(=O)c(-c3ccc4c(c3)OCCCO4)c(C)oc2c1 | -0.24% (inactive)
COc1ccc2[nH]c3ccc(OC)cc3c2c1 | 28.3% (active)
CCOC(=O)C=Cc1ccc(C(=O)OCC)[nH]1 | -4.99% (inactive)
CCc1ccc(Oc2coc3cc(O)ccc3c2=O)cc1 | 70.2% (active)
O=C1c2ccccc2NC(c2ccccn2)N1NS(=O)(=O)c1ccccc1 (stereo unspecified) | 11.3% (inactive)
Cc1cc(=O)n2nc(N3CCCC3C(=O)NCCCN3CC(C)CC(C)C3)sc2n1 (stereo unspecified) | 3.34% (inactive)
COc1ccc(CNC(=O)COC(=O)/C=C/c2ccc(S(=O)(=O)N3CCOCC3)cc2)cc1 | -5.75% (inactive)
COC(=O)c1c(C)oc2ccc(N(C(=O)Oc3ccccc3)S(=O)(=O)c3ccccc3)cc12 | -6.44% (inactive)
CCOC(=O)Cc1csc(SCc2cc(=O)oc3cc(O)ccc23)n1 | 2.87% (inactive)
